# Reference: PubChem BioAssay (NCATS)
# A number with no mark means an inactive call. Records with an inconclusive call do not appear. A call without a number means that no potency is given here. The source made the active and inactive calls. Unless noted, no rule for the calls is given here.
# How the values were obtained:
# [1] = target: Glucocorticoid receptor (Homo sapiens) (UniProt P04150); assay: qHTS assay for small molecule antagonists of glucocorticoid receptor signaling (AID 588533; active = well fitted inhibition curve with a large enough effect in the signal ratio, with a control signal flat, not every such curve was filed as active; the % refers to the signal ratio;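 also: cells stimulated with 2 nM dexamethasone as agonist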); conditions: HeLa MMTV-bla, GRE beta-lactamase ratio, antagonist mode, 18 h; series mostly up to 76.8 µM
# Summary of the method: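 Antagonist-mode qHTS: compound titrations added to GRE-bla HeLa cells, then dexamethasone 2 nM final; 18 h, 37 C. CCF4 FRET fluorescence normalized to dexamethasone and DMSO; IC50 from Hill fit.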
# [2] = qHTS assay for small molecule agonists of the antioxidant response element (ARE) signaling pathway (AID 651741; active = well fitted activation curve with a large enough effect in the signal ratio; the % refers to the signal ratio; also: potency is read from the fitted curve at half-maximal effect); conditions: HepG2 ARE-bla reporter, beta-lactamase FRET ratio, 16 h; series mostly up to 96 µM
# Summary of the method: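 Agonist activity is measured as ARE-driven beta-lactamase expression in a stable HepG2 reporter line, using 16 h compound treatment at 37 C and a FRET substrate fluorescence readout after 2 h.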
# [3] = qHTS assay for small molecule activators of the p53 signaling pathway (AID 651743; active = well fitted activation curve with a large enough effect in the signal ratio, not every such curve was filed as active; the % refers to the signal ratio; also: potency is read from the fitted curve at half-maximal effect); conditions: HCT-116 p53RE-bla, beta-lactamase FRET ratio, 16 h; activation: active compounds read high
# Summary of the method: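 A beta-lactamase reporter under p53 response element control, stably carried by HCT-116 cells, reported pathway activation. Test compounds were applied for 16 hours at 37 C, and fluorescence was measured 2 hours after adding the B/G FRET substrate.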
# [4] = target: Peroxisome proliferator-activated receptor gamma (Homo sapiens) (UniProt P37231); assay: qHTS assay for small molecule agonists of peroxisome proliferator-activated receptor gamma signaling (AID 588536; active = well fitted curve in the direction sought with a large enough effect in the signal ratio, with a control signal flat, not every such curve was filed as active; the % refers to the signal ratio); conditions: HEK293 PPARg-UAS-bla, beta-lactamase ratio, 16 h; series mostly up to 76.7 µM
# Summary of the method: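 Compound treatment: 16 h, 37 C, HEK293 GeneBLAzer cells. Detection: CCF4, 2 h RT. Values: Hill-fit EC50, efficacy as % of 2 uM rosiglitazone.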
# [5] = target: Peroxisome proliferator-activated receptor gamma (Homo sapiens) (UniProt P37231); assay: qHTS assay for small molecule antagonists of peroxisome proliferator-activated receptor gamma signaling (AID 588537; active = well fitted inhibition curve with a large enough effect in the signal ratio, with a control signal flat, not every such curve was filed as active; the % refers to the signal ratio;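 also: reporter cells co-stimulated with 50 nM rosiglitazone agonist during compound treatment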); conditions: HEK293 PPARg-UAS-bla, beta-lactamase ratio, antagonist mode; series mostly up to 76.8 µM
# Summary of the method: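 Cell-based beta-lactamase assay; GW9662 served as the antagonist control. Stimulation used rosiglitazone, final 50 nM, 16 h, 37 C.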
# [6] = target: Vitamin D3 receptor (Homo sapiens) (UniProt P11473); assay: qHTS assay for small molecule antagonists of vitamin D receptor signaling (AID 588541; calls by dose curve; also: potency is read from the fitted curve at half-maximal effect); conditions: HEK293T VDR-UAS-bla, beta-lactamase ratio, antagonist mode; series mostly up to 76.7 µM
# Summary of the method: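 Antagonist-mode beta-lactamase reporter assay: HEK293T VDR-UAS-bla cells were exposed to titrated compound alongside 1-alpha,25-dihydroxyvitamin D3 at 3 nM final for 16 h. Values were normalized to the 50 nM agonist control and DMSO basal, with IC50 and efficacy from Hill equation fits.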
# [7] = target: Nuclear receptor subfamily 1 group I member 2 (Rattus norvegicus) (UniProt Q9R1A7); assay: qHTS assay for small molecule activators of the rat pregnane X receptor (rPXR) signaling pathway (AID 651751); conditions: rPXR reporter cells, luciferase (One-Glo), 24 h
# [8] = qHTS assay for small molecule activators of the human pregnane X receptor (PXR) signaling pathway (AID 720659); conditions: DPX-2 HepG2 CYP3A4-luciferase, 24 h; series mostly up to 92.3 µM
# [9] = target: Androgen receptor (Homo sapiens) (UniProt P10275); assay: qHTS assay for small molecule agonists of androgen receptor signaling (AID 588515; active = well fitted curve in the direction sought with a large enough effect in the signal ratio, with a control signal flat; the % refers to the signal ratio); conditions: AR-UAS-bla HEK293, beta-lactamase ratio, agonist 16 h; active compounds read high
# Summary of the method: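 Stimulation of an AR-responsive β-lactamase reporter in GripTite HEK293 cells was measured after 16 h compound exposure at 37 °C, via CCF4 fluorescence after 2 h RT. EC50 from Hill fits, normalized to R1881 at 30 nM.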
# [10] = target: Androgen receptor (Homo sapiens) (UniProt P10275); assay: qHTS assay for small molecule antagonists of androgen receptor signaling (AID 588516; active = well fitted curve in the direction sought with a large enough effect in the signal ratio, with a control signal flat, not every such curve was filed as active; the % refers to the signal ratio); conditions: AR-UAS-bla HEK293, beta-lactamase ratio, antagonist mode, 16 h; series mostly up to 76.8 µM
# Summary of the method: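 Antagonist mode: inhibition of R1881-stimulated (10 nM final) bla reporter in GeneBLAzer AR HEK 293 cells, 16 h at 37C, compounds titrated. IC50 and efficacy from Hill-equation fits of 405/460–530 nm FRET ratios.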
# Glucocorticoid receptor (Homo sapiens), sequence (P04150 whole entry, looked up): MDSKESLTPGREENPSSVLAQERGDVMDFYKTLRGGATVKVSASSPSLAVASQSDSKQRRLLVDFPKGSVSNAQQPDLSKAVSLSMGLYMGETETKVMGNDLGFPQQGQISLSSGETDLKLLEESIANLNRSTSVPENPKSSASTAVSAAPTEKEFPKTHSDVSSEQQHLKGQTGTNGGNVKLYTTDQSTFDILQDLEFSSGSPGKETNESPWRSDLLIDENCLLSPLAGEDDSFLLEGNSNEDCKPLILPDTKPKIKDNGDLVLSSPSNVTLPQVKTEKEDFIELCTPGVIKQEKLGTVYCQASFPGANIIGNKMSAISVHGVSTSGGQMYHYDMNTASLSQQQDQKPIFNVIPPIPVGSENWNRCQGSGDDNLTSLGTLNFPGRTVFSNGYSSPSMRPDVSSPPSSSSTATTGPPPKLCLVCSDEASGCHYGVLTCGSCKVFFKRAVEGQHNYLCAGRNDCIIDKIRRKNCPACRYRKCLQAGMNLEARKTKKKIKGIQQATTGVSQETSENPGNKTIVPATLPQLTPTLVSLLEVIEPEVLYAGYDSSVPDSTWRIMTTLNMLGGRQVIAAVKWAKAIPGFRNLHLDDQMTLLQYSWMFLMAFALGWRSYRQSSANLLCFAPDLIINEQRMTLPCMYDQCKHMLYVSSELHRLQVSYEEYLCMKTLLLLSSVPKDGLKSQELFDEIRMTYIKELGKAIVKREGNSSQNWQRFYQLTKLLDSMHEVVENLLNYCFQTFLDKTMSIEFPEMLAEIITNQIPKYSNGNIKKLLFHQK
# Nuclear receptor subfamily 1 group I member 2 (Rattus norvegicus), sequence (Q9R1A7 whole entry, looked up): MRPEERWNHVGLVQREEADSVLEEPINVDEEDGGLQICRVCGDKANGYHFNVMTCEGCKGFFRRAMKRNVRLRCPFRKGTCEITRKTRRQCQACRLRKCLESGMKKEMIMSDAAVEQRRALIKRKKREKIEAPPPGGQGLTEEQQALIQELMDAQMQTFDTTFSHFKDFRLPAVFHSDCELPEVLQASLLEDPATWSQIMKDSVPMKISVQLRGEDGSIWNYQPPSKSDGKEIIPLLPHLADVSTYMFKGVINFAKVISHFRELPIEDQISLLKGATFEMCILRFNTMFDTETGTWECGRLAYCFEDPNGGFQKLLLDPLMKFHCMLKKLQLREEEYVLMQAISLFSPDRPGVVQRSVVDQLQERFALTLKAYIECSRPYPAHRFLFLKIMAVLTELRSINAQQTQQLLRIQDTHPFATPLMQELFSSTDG
# Vitamin D3 receptor (Homo sapiens), sequence (P11473 whole entry, looked up): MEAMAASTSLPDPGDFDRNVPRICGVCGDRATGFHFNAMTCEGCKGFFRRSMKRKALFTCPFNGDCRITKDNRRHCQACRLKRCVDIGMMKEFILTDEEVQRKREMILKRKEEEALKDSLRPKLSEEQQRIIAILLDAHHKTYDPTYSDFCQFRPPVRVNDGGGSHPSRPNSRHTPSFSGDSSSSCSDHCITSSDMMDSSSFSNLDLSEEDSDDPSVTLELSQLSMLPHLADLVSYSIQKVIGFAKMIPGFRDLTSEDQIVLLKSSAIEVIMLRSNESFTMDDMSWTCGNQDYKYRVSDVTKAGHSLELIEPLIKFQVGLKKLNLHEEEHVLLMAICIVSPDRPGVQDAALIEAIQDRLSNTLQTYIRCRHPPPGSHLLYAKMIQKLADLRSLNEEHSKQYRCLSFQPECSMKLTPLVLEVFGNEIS
# Peroxisome proliferator-activated receptor gamma (Homo sapiens), sequence (P37231 whole entry, looked up): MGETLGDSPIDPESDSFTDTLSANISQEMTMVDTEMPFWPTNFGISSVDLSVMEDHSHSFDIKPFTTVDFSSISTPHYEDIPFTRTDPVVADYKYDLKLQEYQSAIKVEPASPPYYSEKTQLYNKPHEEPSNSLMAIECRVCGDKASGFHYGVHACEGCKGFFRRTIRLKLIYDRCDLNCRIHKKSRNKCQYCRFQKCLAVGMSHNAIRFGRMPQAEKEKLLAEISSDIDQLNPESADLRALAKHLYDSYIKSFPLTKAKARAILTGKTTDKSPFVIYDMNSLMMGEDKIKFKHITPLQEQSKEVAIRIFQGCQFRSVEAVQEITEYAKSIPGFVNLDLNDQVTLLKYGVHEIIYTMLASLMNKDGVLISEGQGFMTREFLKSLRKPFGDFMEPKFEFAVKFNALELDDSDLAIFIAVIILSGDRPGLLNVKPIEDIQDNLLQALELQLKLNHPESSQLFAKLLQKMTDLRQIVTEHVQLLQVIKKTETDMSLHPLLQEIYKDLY
# Androgen receptor (Homo sapiens), sequence (P10275 whole entry, looked up): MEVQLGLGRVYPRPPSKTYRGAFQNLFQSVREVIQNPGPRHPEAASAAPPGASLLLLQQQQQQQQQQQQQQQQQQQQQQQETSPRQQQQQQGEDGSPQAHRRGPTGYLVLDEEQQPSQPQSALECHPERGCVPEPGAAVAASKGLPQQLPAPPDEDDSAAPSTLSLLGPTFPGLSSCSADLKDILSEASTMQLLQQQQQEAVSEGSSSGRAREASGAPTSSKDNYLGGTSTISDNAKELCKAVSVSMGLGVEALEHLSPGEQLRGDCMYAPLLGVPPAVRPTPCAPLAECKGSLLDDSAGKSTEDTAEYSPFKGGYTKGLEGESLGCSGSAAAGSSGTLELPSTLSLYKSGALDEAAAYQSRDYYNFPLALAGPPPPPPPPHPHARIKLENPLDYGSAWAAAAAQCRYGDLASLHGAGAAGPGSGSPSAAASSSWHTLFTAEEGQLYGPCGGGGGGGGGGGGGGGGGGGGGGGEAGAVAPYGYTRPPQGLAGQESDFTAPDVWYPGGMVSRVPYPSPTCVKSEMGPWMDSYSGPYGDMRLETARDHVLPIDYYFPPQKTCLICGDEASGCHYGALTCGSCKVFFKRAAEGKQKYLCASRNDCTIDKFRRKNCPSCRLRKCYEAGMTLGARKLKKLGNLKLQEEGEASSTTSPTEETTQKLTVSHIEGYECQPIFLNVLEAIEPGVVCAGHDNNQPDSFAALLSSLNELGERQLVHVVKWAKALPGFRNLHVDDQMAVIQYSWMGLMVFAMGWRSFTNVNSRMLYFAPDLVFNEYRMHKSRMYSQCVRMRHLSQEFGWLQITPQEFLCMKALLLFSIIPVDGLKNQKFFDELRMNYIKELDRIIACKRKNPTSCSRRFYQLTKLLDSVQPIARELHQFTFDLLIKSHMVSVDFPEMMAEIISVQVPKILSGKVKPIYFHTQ
smiles,measurement,setting,value
CC(C)(C)[C@@H](O)/C(=C\c1ccc(Cl)cc1Cl)n1cncn1,Potency,[1],inactive
same,Potency,[2],68.6 µM (active)
same,activation,[3],-3.2%
CCCCCCCCCCCC#N,Potency,[1],inactive
same,Potency,[4],inactive
same,Potency,[5],inactive
same,Potency,[6],inactive
same,Potency,[2],inactive
same,activation,[3],0.106%
same,max response,[7],0.164%
same,outcome,[8],inactive
Brc1ccc(Br)cc1,Potency,[1],inactive
same,Potency,[4],inactive
same,Potency,[5],inactive
same,Potency,[6],inactive
same,max response,[7],-2.46%
same,outcome,[8],inactive
O=C(O)c1c(Cl)ccc2cc(Cl)cnc12,Potency,[1],inactive
same,Potency,[4],inactive
same,Potency,[5],inactive
same,Potency,[6],inactive
same,Potency,[2],inactive
same,max response,[7],-2.15%
same,outcome,[8],inactive
CC(C)=C[C@@H]1[C@@H](C(=O)OCN2C(=O)C3=C(CCCC3)C2=O)C1(C)C,activation,[9],0.858%
same,Potency,[6],inactive
same,activation,[3],11.9%
same,max response,[7],4.94%
CS(=O)(=O)NC(=O)c1cc(Oc2ccc(C(F)(F)F)cc2Cl)ccc1[N+](=O)[O-],Potency,[4],inactive
same,Potency,[6],inactive
same,activation,[3],-3.62%
same,max response,[7],-4.18%
same,outcome,[8],inactive
COP(=O)(OC)Oc1nc(Cl)c(Cl)cc1Cl,Potency,[10],inactive
same,Potency,[1],inactive
same,Potency,[6],inactive
same,Potency,[2],48.6 µM (active)
same,max response,[7],0.764%
same,outcome,[8],inactive
FC(F)C(F)(F)OCC(Cn1cncn1)c1ccc(Cl)cc1Cl (configuration not stated),Potency,[1],inactive
same,Potency,[4],inactive
same,Potency,[6],inactive
same,activation,[3],0.478%
Cc1ccn2nc(S(=O)(=O)Nc3c(F)cccc3F)nc2n1,Potency,[5],inactive
same,Potency,[6],inactive
same,max response,[7],-3.4%
same,outcome,[8],inactive
CC(C)COP(=O)(OCC(C)C)OCC(C)C,Potency,[1],inactive
same,Potency,[4],inactive
same,Potency,[5],inactive
same,Potency,[6],inactive
same,activation,[3],-2.4%
same,max response,[7],-5.22%
same,outcome,[8],inactive
CC1COC(Cn2cncn2)(c2ccc(Oc3ccc(Cl)cc3)cc2Cl)O1 (configuration not stated),Potency,[2],15.4 µM (active)
same,activation,[3],12.1%
same,max response,[7],-12.8%
same,outcome,[8],inactive
CC(C)C1(C)N=C(c2ncccc2C(=O)O)NC1=O (configuration not stated),Potency,[1],inactive
same,Potency,[4],inactive
same,Potency,[6],inactive
same,Potency,[2],inactive
same,activation,[3],-4.94%
same,max response,[7],-3.34%
same,outcome,[8],inactive
CCN(CC)C(=O)SCc1ccc(Cl)cc1,Potency,[1],inactive
same,Potency,[5],inactive
same,Potency,[6],inactive
same,max response,[7],1.53%
CCS(=O)(=O)c1cccnc1S(=O)(=O)NC(=O)Nc1nc(OC)cc(OC)n1,Potency,[1],inactive
same,Potency,[4],inactive
same,Potency,[5],inactive
same,Potency,[2],10.9 µM (active)
same,activation,[3],-3.66%
same,max response,[7],-1.1%
COc1cccc(C(=O)NN(C(=O)c2cc(C)cc(C)c2)C(C)(C)C)c1C,Potency,[4],inactive
same,Potency,[5],inactive
same,Potency,[6],inactive
same,activation,[3],-3.69%
O=[N+]([O-])c1cc(C(F)(F)F)c(Cl)c([N+](=O)[O-])c1Nc1ncc(C(F)(F)F)cc1Cl,Potency,[6],22.4 µM (active)
same,outcome,[8],inactive
CCC(CC)Nc1c([N+](=O)[O-])cc(C)c(C)c1[N+](=O)[O-],Potency,[1],inactive
same,Potency,[4],inactive
same,Potency,[5],inactive
same,Potency,[2],27.3 µM (active)
same,activation,[3],-0.326%
CSc1nnc(C(C)(C)C)c(=O)n1N,Potency,[1],inactive
same,Potency,[6],inactive
same,Potency,[2],inactive
same,activation,[3],-4.16%
same,max response,[7],0.612%
CCCOCC(=Nc1ccc(Cl)cc1C(F)(F)F)n1ccnc1,Potency,[1],inactive
same,Potency,[6],inactive
O=C/C(Cl)=C(/Cl)C(=O)O,Potency,[2],30.6 µM (active)
same,max response,[7],-11.2%
same,outcome,[8],inactive
CC1(C(=O)Nc2ccc(O)c(Cl)c2Cl)CCCCC1,Potency,[4],inactive
same,Potency,[2],30.6 µM (active)
same,activation,[3],0.119%
same,max response,[7],1.26%
CCOP(=S)(OCC)SCn1nnc2ccccc2c1=O,Potency,[4],inactive
same,Potency,[6],inactive
same,Potency,[2],54.5 µM (active)
same,activation,[3],2.43%
CCOP(=S)(NC(C)C)Oc1ccccc1C(=O)OC(C)C (configuration not stated),Potency,[1],inactive
same,Potency,[4],inactive
same,Potency,[5],inactive
same,Potency,[6],inactive
same,Potency,[2],inactive
C1CC[CH]([Sn]([CH]2CCCCC2)[CH]2CCCCC2)CC1,Potency,[1],inactive
same,Potency,[2],19.3 µM (active)
same,activation,[3],-8.17%
same,outcome,[8],inactive
CCC(C)c1ccc(O)cc1 (configuration not stated),max response,[7],-4.44%
same,outcome,[8],inactive
CCC(C)c1cc([N+](=O)[O-])cc([N+](=O)[O-])c1O (configuration not stated),Potency,[4],inactive
same,Potency,[6],inactive
same,Potency,[3],6.31 µM (active)
CC(Oc1ccc(Cl)cc1Cl)C(=O)O (configuration not stated),Potency,[1],inactive
same,Potency,[5],inactive
same,Potency,[6],inactive
same,activation,[3],0.243%
same,max response,[7],-2.29%
same,outcome,[8],inactive
C=CCC1=C(C)[C@@H](OC(=O)[C@@H]2[C@@H](C=C(C)C)C2(C)C)CC1=O,Potency,[1],inactive
same,Potency,[6],inactive
same,activation,[3],0.97%
CCC[CH2][Sn]([CH2]CCC)([CH2]CCC)[O][Sn]([CH2]CCC)([CH2]CCC)[CH2]CCC,Potency,[2],27.3 µM (active)
CC(C)N(C(=O)SCC(Cl)=C(Cl)Cl)C(C)C,Potency,[1],inactive
same,Potency,[6],inactive
same,activation,[3],-5.02%
O=[N+]([O-])c1ccc(Nc2ccccc2)cc1,Potency,[1],inactive
O=S(=O)(c1ccc(Cl)cc1)c1cc(Cl)c(Cl)cc1Cl,Potency,[1],inactive
same,Potency,[6],inactive
O=P(Oc1ccccc1)(Oc1ccccc1)Oc1ccccc1,Potency,[1],inactive
same,Potency,[6],inactive
same,activation,[3],-5.18%
CN(C)c1ccc(C(=O)c2ccc(N(C)C)cc2)cc1,Potency,[4],inactive
same,Potency,[3],3.98 µM (active)
COC(=O)C(C)Oc1ccc(Oc2ccc(Cl)cc2Cl)cc1 (configuration not stated),activation,[3],-3.5%
same,max response,[7],-0.585%
same,outcome,[8],inactive
CC1(C)[C@H](C(=O)O[C@H](C#N)c2cccc(Oc3ccccc3)c2)[C@@H]1/C=C(\Cl)C(F)(F)F,Potency,[1],inactive
same,Potency,[6],inactive
same,Potency,[2],54.5 µM (active)
same,activation,[3],1.92%
CC(Oc1cccc(Cl)c1)C(=O)O (configuration not stated),Potency,[1],inactive
same,Potency,[4],inactive
same,Potency,[6],inactive
same,activation,[3],0.409%
same,max response,[7],-1.92%
same,outcome,[8],inactive
CC(C)OC(=O)C(O)(c1ccc(Br)cc1)c1ccc(Br)cc1,Potency,[6],inactive
CC1=C(C(=O)Nc2ccccc2)S(=O)(=O)CCO1,Potency,[4],inactive
same,Potency,[2],8.63 µM (active)
same,max response,[7],-5.83%
same,outcome,[8],inactive
